Assay [1] concerns MILI (PIWIL2) piRISC loaded with piRNA #1 (26 nt). Kind of assay: pre-steady-state target cleavage rate (min^-1); guide: piRNA #1 5'p-UGAGGUAGUAGGUUGUAUAGUAUCCA; higher = faster piRNA-guided slicing of the target. To be noted: auxiliary factor: 500 nM mouse GTSF1. An outline of the steps: (§1)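 Using HEPES–potassium acetate buffer at 33 °C, 1 nM active affinity-purified piRISC with a single synthetic guide was mixed with 0.1 nM transcribed, DNA-blocked target RNA library for 0–8 or 0–960 min, with or without 500 nM GTSF1 partner protein. Uncleaved targets were sequenced and normalised to depth and to weakly complementary targets, and three trials were pooled with k3 capped at 0.0001 min^-1. A burst-and-steady-state fit gave the pre-steady-state cleavage rate.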

The subject of assay [2] is EfPiwi piRISC loaded with piRNA #1 (26 nt). Put plainly: pre-steady-state target cleavage rate (min^-1); auxiliary factor: 500 nM Ephydatia muelleri Gtsf1; guide: piRNA #1 5'p-UGAGGUAGUAGGUUGUAUAGUAUCCA; MIWI and MILI are mouse PIWI proteins and EfPiwi is from a freshwater sponge; tags in brackets are library labels; higher = faster piRNA-guided slicing of the target. The essentials:
as §1

± gives the standard deviation.

Turning to GGAGACCAAACUAAACAACCUACUACCUCA, the “pre-steady-state target cleavage rate” value was determined as 0.104 ± 0.027 in assay [1] and 0.00793 ± 0.0036 in assay [2].
In the same order, the values of GGAGACGAAACUAUACAACCUACUACCUGA are 0.149 ± 0.039 and 0.00491 ± 0.0026.
In the same order, the values of GGAGACCUAUGUAUACAACCUACAACCACA are 0.0115 ± 0.0032 and below 0.0001.
In the case of “GGAGACGAUACUAUACAACCUACUACCUCA [g2:g24:cont:t1A]”, the “pre-steady-state target cleavage rate” value in assay [1] stood at 0.21 ± 0.018; in assay [2], 0.0773 ± 0.024.
In the same order, the values of GGAGUGGAUACUAUACAACCUACCACCUCA are 0.0748 ± 0.01 and 0.00271 ± 0.0014.
As to GGAGACCUUACUAUACAACCUACUACCGCA, the “pre-steady-state target cleavage rate” value was found to be 0.19 ± 0.022 in assay [1] and 0.00343 ± 0.0026 in assay [2].
Turning to GGAGUGGUUACUAUUCAACCUACUACCUCA, the “pre-steady-state target cleavage rate” value in assay [1] was 0.202 ± 0.012; in assay [2] it was 0.00293 ± 0.0021.
Taken in the same sequence, the figures for GGAGACCUAAGUAUACAACCUACUACCUCA were 0.0701 ± 0.0097 and 0.00697 ± 0.0037.
On to GGAGACCUAUGUCAUACAACCUACUACCUCA, for which the results for the “pre-steady-state target cleavage rate” value in assay [1] and in assay [2] were 0.0265 ± 0.008 and 0.00679 ± 0.0034, respectively.
In the same order, the values of GGAGAGGAUACUAUACUACCUAGUACCUCA are 0.00407 ± 0.0037 and 0.00301 ± 0.0017.
Regarding GGAGUGGAUACAAUACAACCUACUACCUGA, the “pre-steady-state target cleavage rate” value in assay [1] amounted to 0.0731 ± 0.011; in assay [2], 0.00396 ± 0.0018.
In the same order, the values of GGAGACGAUACUAUACUACCUAGUACCUCA are 0.0742 ± 0.015 and 0.00268 ± 0.0016.
Taken in the same sequence, the figures for GGAGACGAUACUAUACAACCUAACUACCUCA were 0.0232 ± 0.0036 and 0.0045 ± 0.0021.
For GGAGUGGAUACUAUUCAACCUAGUACCUCA, the “pre-steady-state target cleavage rate” value in assay [1] was 0.0485 ± 0.0085; in assay [2], 0.00286 ± 0.0013.
Take GGAGUGGAUACUAUACAACCUACUACCACA: the figures for the “pre-steady-state target cleavage rate” value in assay [1] and in assay [2] were 0.113 ± 0.0097 and 0.00561 ± 0.0019, respectively.
Taken in the same sequence, the figures for GGAGACGAUACUAUACAACCUUCUACCUCA were 0.0098 ± 0.0026 and 0.00729 ± 0.0029.
Taken in the same sequence, the figures for GGAGACGAUACUAUACAACCUACUUACCUCA were 0.169 ± 0.014 and 0.0069 ± 0.0023.
For the sequence GGAGUGGAUACUAAACAACCUACUACCUCA, the “pre-steady-state target cleavage rate” value in assay [1] amounted to 0.168 ± 0.0092; in assay [2], 0.00791 ± 0.0037.
For GGAGAGGAUACUAUACAACCUACUCACCUCA, the “pre-steady-state target cleavage rate” value in assay [1] was found to be 0.138 ± 0.016; in assay [2] it was 0.00339 ± 0.0021.
In the same order, the values of GGAGACCUUACAUUACAACCUACUACCUCA are 0.0294 ± 0.0055 and 0.00334 ± 0.0033.
Taken in the same sequence, the figures for GGAGACCAUACUAUACAACGUACUAGCUCA were 0.00786 ± 0.0034 and 0.00358 ± 0.0035.
With GGAGUGGAAACUAUACAACCUUCUACCUCA, the “pre-steady-state target cleavage rate” value in assay [1] came out at 0.00517 ± 0.0028; in assay [2] it was 0.00484 ± 0.0029.
In the same order, the values of GGAGAGGAUACUAUACAACCCUACUACCUCA are 0.0028 ± 0.0028 and 0.00598 ± 0.0032.
Taken in the same sequence, the figures for GGAGUGGAUACUAUAGAACCUACUACCUCA were 0.178 ± 0.0098 and 0.00377 ± 0.0019.
For GGAGUGGAUAGUAUACAACCUACUUCCUCA, the “pre-steady-state target cleavage rate” value was 0.0138 ± 0.0048 in assay [1] and 0.00264 ± 0.0019 in assay [2].
In the same order, the values of GGAGACGAUACUUUACAACGUACUACCUCA are 0.0294 ± 0.0045 and 0.00234 ± 0.0017.
Taken in the same sequence, the figures for GGAGACGAUACUAUACAUCCUACUACCUCA were 0.289 ± 0.024 and 0.00772 ± 0.0032.
Turning to GGAGACCUAAGAAUACAACCUACUACCUCA, the “pre-steady-state target cleavage rate” value in assay [1] came to 0.0112 ± 0.0044; in assay [2] it was 0.00727 ± 0.0035.
In the same order, the values of GGAGUUGAUACUAUACAACCUACUACCUCA are 0.204 ± 0.012 and 0.193 ± 0.06.
For GGAGACCAUACUAUACAACCUACUUACCUCA, the “pre-steady-state target cleavage rate” value in assay [1] was 0.175 ± 0.017; in assay [2] it was 0.00697 ± 0.0031.
As to GGAGAGGAAACUAUUCAACCUACUACCUCA, the results for the “pre-steady-state target cleavage rate” value in assay [1] and in assay [2] were 0.172 ± 0.021 and 0.013 ± 0.0061, respectively.
On to GGAGAGGAUACUAUACAACCUACUACGUCA, for which the “pre-steady-state target cleavage rate” value stood at 0.058 ± 0.0086 in assay [1] and 0.00636 ± 0.0029 in assay [2].
Take GGAGAGGAAACUAUACUACCUACUACCUCA: the “pre-steady-state target cleavage rate” value came to 0.239 ± 0.025 in assay [1] and 0.00544 ± 0.0027 in assay [2].
Taken in the same sequence, the figures for GGAGACCUAUCUUAUACAACCUACUACCUCA were 0.145 ± 0.031 and 0.0118 ± 0.0052.
Taken in the same sequence, the figures for GGAGACCUAACUAUACAACCUACUACGUGA were 0.0518 ± 0.018 and 0.0069 ± 0.0046.
Taken in the same sequence, the figures for GGAGAGCUUACUAUACAACCUACUACCUCA were 0.132 ± 0.0097 and 0.0193 ± 0.0089.
For the sequence GGAGACCUAACUAUACAACCUACUGCCUCA, the “pre-steady-state target cleavage rate” value in assay [1] is 0.102 ± 0.024; in assay [2], 0.0364 ± 0.015.
In the same order, the values of GGAGACCUAACUAUACAACCUACUUCCUCA are 0.0606 ± 0.02 and 0.00336 ± 0.0029.
In the same order, the values of GGAGAGCAUACUAUACAUCCUACUACCUCA are 0.335 ± 0.02 and 0.00491 ± 0.0024.
In the same order, the values of GGAGAGGAUACUAACAACCUACUACCUCA are 0.181 ± 0.013 and 0.00812 ± 0.0046.
Consider GGAGACGAUACUAUACAACGUACUACCUGA, for which the “pre-steady-state target cleavage rate” value in assay [1] was 0.0157 ± 0.0045; in assay [2], 0.0041 ± 0.0012.
Taken in the same sequence, the figures for GGAGUCGUUACUAUACAACCUACUACCUCA were 0.158 ± 0.011 and 0.0129 ± 0.0069.
In the same order, the values of GGAGAGGAUUACUAUACAACCUACUACCUCA are 0.132 ± 0.0095 and 0.0829 ± 0.03.
Taken in the same sequence, the figures for GGAGACCAUACUAUACAACCUACUACAUCA were 0.0875 ± 0.011 and 0.00692 ± 0.004.
In the case of GGAGUGGAUACUAUACAACACUACUACCUCA, the results for the “pre-steady-state target cleavage rate” value in assay [1] and in assay [2] were 0.00621 ± 0.0026 and 0.00629 ± 0.003, respectively.
Turning to GGAGACCAUACUAUACAACGUACUACCACA, the “pre-steady-state target cleavage rate” value in assay [1] amounted to 0.0309 ± 0.0064; in assay [2], 0.00321 ± 0.0029.
In the same order, the values of GGAGACCUAACUAUACAACCUACUAGCUCA are 0.0915 ± 0.027 and 0.00459 ± 0.0036.
In the same order, the values of GGAGACCAUACUAUACAACGUAGUACCUCA are 0.0119 ± 0.0033 and 0.00264 ± 0.0023.
On to GGAGUGGAUACUAUACAACCUACUACGUGA, for which the “pre-steady-state target cleavage rate” value came out at 0.0157 ± 0.0044 in assay [1] and 0.00378 ± 0.0015 in assay [2].
In the same order, the values of GGAGACCUAAAUAUACAACCUACUACCUCA are 0.0318 ± 0.0077 and 0.0102 ± 0.0046.
GGAGAGGAUACUAUACAACCUACAACCUCA: the “pre-steady-state target cleavage rate” value in assay [1] was found to be 0.111 ± 0.015; in assay [2], 0.00428 ± 0.0019.
On to GGAGUGAGAUACUAUACAACCUACUACCUCA, for which the “pre-steady-state target cleavage rate” value came out at 0.189 ± 0.012 in assay [1] and 0.0362 ± 0.015 in assay [2].
For GGAGACCUUACUAAUACAACCUACUACCUCA, the figures for the “pre-steady-state target cleavage rate” value in assay [1] and in assay [2] were 0.0928 ± 0.01 and 0.074 ± 0.027, respectively.
With GGAGACGAUACUAAACAUCCUACUACCUCA, the “pre-steady-state target cleavage rate” value in assay [1] is 0.267 ± 0.021; in assay [2], 0.00359 ± 0.0026.
For GGAGUGGAAACUUUACAACCUACUACCUCA, the figures for the “pre-steady-state target cleavage rate” value in assay [1] and in assay [2] were 0.179 ± 0.02 and 0.00583 ± 0.0037, respectively.
Take GGAGACGAUACUAUACAACCUACUUCCUCA: the “pre-steady-state target cleavage rate” value came to 0.0885 ± 0.024 in assay [1] and 0.00431 ± 0.0018 in assay [2].
With GGAGACGAUUGAAUACAACCUACUACCUCA, the “pre-steady-state target cleavage rate” value in assay [1] worked out at 0.00898 ± 0.0022; in assay [2], 0.00528 ± 0.0043.
Regarding GGAGAGGAUAGUAUACAACCUACAACCUCA, the “pre-steady-state target cleavage rate” value in assay [1] was determined as 0.037 ± 0.0093; in assay [2], 0.00249 ± 0.0021.
As to GGAGAGGAUACUAUACAACCACUACCUCA, the figures for the “pre-steady-state target cleavage rate” value in assay [1] and in assay [2] were 0.00782 ± 0.0025 and 0.00549 ± 0.0026, respectively.
Taken in the same sequence, the figures for GGAGACCUAUCUAUACAACCUACUGCCUCA were 0.0855 ± 0.013 and 0.00997 ± 0.0044.
Taken in the same sequence, the figures for GGAGAGGAUACUUUACAACCUACUACCUCA were 0.172 ± 0.011 and 0.00667 ± 0.0036.
In the same order, the values of GGAGUGGAUACUAUUCAACCUACUAGCUCA are 0.0538 ± 0.0095 and 0.0025 ± 0.0021.
Turning to GGAGAGGAUACUAUACAAGCUACUUCCUCA, the figures for the “pre-steady-state target cleavage rate” value in assay [1] and in assay [2] were 0.0737 ± 0.013 and 0.00375 ± 0.0015, respectively.
In the same order, the values of GGAGACCAUACUUAACAACCUACUACCUCA are 0.134 ± 0.018 and 0.00395 ± 0.0032.
Taken in the same sequence, the figures for GGAGACCUAUGAUAUGUUGCUACUACCUA were below 0.0001 and below 0.0001.
For GGAGUGUAUACUAUACAACCUACUACCUCA, the “pre-steady-state target cleavage rate” value was determined as 0.167 ± 0.0094 in assay [1] and 0.0133 ± 0.0057 in assay [2].

(Values after the supplement of paper PMC10338343.)
